# According to PubChem BioAssay AID2384 (Southern Research Specialized Biocontainment Screening …, 2010):
# The whole screen tested about 2,300 compounds, of which about 1,100 (48%) were called active. The rule behind the calls is not given here. The set was probably picked from earlier hits. Some of the results follow. Results with a measured potency or affinity are listed apart.
# Test: S. typhi counter-screen signal inhibition – fluorescence, 4 h, counter-screen for PhoP regulon inhibitor project, dose response (AID 2384)
# Conditions: S. typhi GFP reporter counter-screen; series mostly up to 150 µM; inhibition: at the top concentration
row,SMILES,inhibition
1,CCc1c(C)nc2cc(-c3cc(OC)cc(OC)c3)nn2c1N1CCCC1,12.4% (inactive)
2,CCN1CCc2c(C#N)c(NCc3ccccc3)nc(NCCO)c2C1,10.4% (inactive)
3,Cc1[nH]nc2c1C(C1CC=CCC1)C(C#N)=C(N)O2 (stereo unspecified),-21.3% (inactive)
4,C#CC(=O)N(c1cccc(OC)c1)C(C(=O)NC1CCCC1)c1cccs1 (stereo unspecified),-6.44% (inactive)
5,O=C(CCCc1ccccc1)Nc1cccnc1,8.17% (inactive)
6,CCOCCCNC(=O)C(c1ccc(OC)cc1)N(Cc1cccs1)C(=O)c1ccccn1 (stereo unspecified),-14% (inactive)
7,COc1ccc(CCC(=O)NCc2cn3ccccc3n2)cc1,-5.49% (inactive)
8,COc1ccc(-c2nc3ccc(C(=O)NCC(OC)OC)cc3nc2-c2ccc(OC)cc2)cc1,-2.98% (inactive)
9,S=C(Nc1ccccc1Cl)N(Cc1ccccc1)Cc1ccccn1,-17% (inactive)
10,COCCCNC(=O)c1cc(OC)c(OC)c(OC)c1,-18.1% (inactive)
11,O=c1c2ccccc2ncn1Cc1ccc(Cl)cc1,5.03% (inactive)
12,CCOC(=O)CSc1nnc2c(n1)C1(C)CCC2C1(C)C (stereo unspecified),0.17% (inactive)
13,O=C(O)/C=C/c1cn(-c2ccccc2)nc1-c1cc2ccccc2oc1=O,-6.24% (inactive)
14,Cc1cccc(OCC(=O)NNc2c3ccccc3nc3ccccc23)c1,8.34% (inactive)
15,Cc1ccc(OCC(=O)N2CCN(S(C)(=O)=O)CC2)cc1,13.9% (inactive)
16,CCC(C)(C)NC(=O)COc1ccc(C(=O)c2ccccc2)cc1,3.67% (inactive)

row,SMILES,inhibition
1,CCOc1ccc(NC(=O)CN(C)S(=O)(=O)c2cccs2)cc1,14.8% (inactive)
2,COc1ccc(Cl)cc1S(=O)(=O)N1CCN(C(=O)c2ccco2)CC1,20.3% (inactive)
3,CCOC(=O)c1ccc(S(=O)(=O)N2CCN(CCC#N)CC2)cc1,-7.98% (inactive)
4,CCOC(=O)N1CCN(CC(=O)Nc2ccc(F)cc2F)CC1,4.71% (inactive)
5,CCOC(=O)N1CCN(C(=S)NC(=O)c2ccc(Br)cc2)CC1,6.72% (inactive)
6,COc1ccc(N(CCCN2C(=O)c3cccc4cccc(c34)C2=O)C(=O)c2cccnc2)cc1,7.69% (inactive)
7,C/C(=N\NC(=O)COc1ccccc1[N+](=O)[O-])c1cccs1,4.14% (inactive)
8,CCn1cc(C(=O)O)c(=O)c2cc(F)c(N3CCN(C(=S)NC(=O)c4ccccc4F)CC3)cc21,7.79% (inactive)
9,O=C(Cn1c(=O)oc2cc(S(=O)(=O)N3CCCC3)ccc21)N1CCN(c2ccccc2F)CC1,-19.8% (inactive)
10,CC1CCCN(C(=O)Cn2c(=O)oc3cc(S(=O)(=O)N4CCCCC4)ccc32)C1 (stereo unspecified),-8.49% (inactive)
11,CCN(CC)c1cc(C)c2cc(NC(=O)c3ccccc3F)ccc2n1,16.7% (inactive)
12,N=C1c2ccccc2CN1c1ncccn1,24.2% (inactive)
13,COCCCNc1c2c(nc3nnnn13)CCCC2,-14.2% (inactive)
14,CCN(CC)S(=O)(=O)c1ccc(N2CCOCC2)c(C(=O)O)c1,10.2% (inactive)
15,CCN(CC)CCOC(=O)c1cc(Cl)c(N)cc1OC,-7.05% (inactive)
